Bioassay records deposited in PubChem BioAssay by several laboratories.
Only a selection was taken, and hits are over-represented in it overall.
YopH PTP inh: YopH tyrosine phosphatase inhibitors, primary screen, biochemical, fluorescence Ex485/Em525; inhibition, % (test concentration not listed); actives 0.16% (n = 140,000); AID 898, 2007; in the data active = inhibition above about 50%
RmlCD inh 1536: M. tuberculosis RmlC/RmlD coupled enzyme inhibitors, primary screen, biochemical, compound mixtures, 384-well, from 1536-well plates. dTDP-4-dehydrorhamnose reductase (Mycobacterium tuberculosis (strain ATCC 25618 / H37Rv)) …. RmlC+RmlD coupled enzyme assay, percent inhibition; primary screen in compound mixtures. inhibition, % at 3.6 µM. actives 0.03% (n = 160,000). AID 1533, 2009; in the data active = inhibition mostly above about 34%, no sharp cut-off
Target sequence (P9WH09 whole entry, looked up): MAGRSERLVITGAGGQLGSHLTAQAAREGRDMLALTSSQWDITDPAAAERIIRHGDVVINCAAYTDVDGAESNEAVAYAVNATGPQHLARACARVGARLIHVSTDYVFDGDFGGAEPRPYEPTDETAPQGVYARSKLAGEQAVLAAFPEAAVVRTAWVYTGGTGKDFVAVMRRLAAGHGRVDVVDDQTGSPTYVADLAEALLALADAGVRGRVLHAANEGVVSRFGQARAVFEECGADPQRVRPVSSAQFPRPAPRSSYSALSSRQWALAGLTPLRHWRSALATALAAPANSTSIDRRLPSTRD
Target sequence (P9WH11 whole entry, looked up): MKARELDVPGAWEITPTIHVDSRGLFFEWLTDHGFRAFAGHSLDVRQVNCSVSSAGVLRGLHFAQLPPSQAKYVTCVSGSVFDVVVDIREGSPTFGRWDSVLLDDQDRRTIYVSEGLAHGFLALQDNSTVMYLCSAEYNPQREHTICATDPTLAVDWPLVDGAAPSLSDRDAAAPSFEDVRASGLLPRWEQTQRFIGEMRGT
Of the large screens only hits and unclear results are named; the others gave an inactive call.

COC(=O)C1C(C(C)C)N(c2ccccc2)OC1(C)O (configuration not stated)	YopH PTP inh 59
COC(=O)C1C(O)=C(C=Nc2ccc3ccccc3c2)C(=O)CC1(C)C (configuration not stated)	none (no result: YopH PTP inh)
Nc1ccc2c(c1)Cc1ccccc1-2	none
O=C1C(=O)c2ccc(-c3ccccc3)cc2-c2ccccc21	YopH PTP inh 77 (no result: RmlCD inh 1536)
Nc1nnc2c(n1)CCCC2	YopH PTP inh 52
COc1ccc(-c2cc(=NCCC(=O)O)c3cc(C)ccc3o2)cc1	RmlCD inh 1536 32 (no result: YopH PTP inh)
Cc1onc(-c2c(Cl)cccc2Cl)c1C(=O)NCc1ccccn1	none
Nc1ccc2c(c1)C(=O)C(=O)c1ccccc1-2	YopH PTP inh 101
CC(C)OC(=O)C1C(=O)CC(C)(O)C(C(=O)OC(C)C)C1c1ccccc1 (configuration not stated)	none (no result: YopH PTP inh)
COC1=C(c2ccccc2)C(=O)c2ccccc2C1=O	none (no result: RmlCD inh 1536)
C1CCc2nc3c(nc2C1)CCCC3	none (no result: YopH PTP inh)
CNC(=S)N/N=C/c1cc(Br)cc(Br)c1O	none
COc1ccc(-c2cc(=NC(CC(C)C)C(=O)O)c3cc(C)ccc3o2)cc1 (configuration not stated)	none
COc1ccc(OC)c(-c2c3cc(O)c(=O)cc-3oc3cc(O)c(O)cc23)c1	YopH PTP inh 55
O=C(c1ccc(-n2cccc2)cc1)N1CCCCC1	none (no result: YopH PTP inh)
CCCCOc1ccc(OC(=O)Nc2cc(Cl)ccc2OC)cc1	none (no result: YopH PTP inh)
Cc1onc(-c2ccccc2)c1C(=O)NCc1ccccn1	YopH PTP inh 53
CC(=O)N(C)C1=C(O)c2ccccc2C(=O)C1=O	none (no result: RmlCD inh 1536)
O=C(Nc1ccccc1)N1CCCC(CNS(=O)(=O)Cc2ccccc2)C1 (configuration not stated)	none (no result: YopH PTP inh)
CC(=O)C(C(C)=O)C1(O)C(=O)c2ccccc2C1=O	YopH PTP inh 98
Cc1ccc(C(=O)O)cc1N=Cc1cc(Br)cc(Br)c1O	RmlCD inh 1536 45
CC(C)COc1nc2c(c(=O)n(C)c(=O)n2C)n1C	none (no result: YopH PTP inh)
CN(C(=O)COc1ccc(C(C)(C)C)cc1)C1CCS(=O)(=O)C1 (configuration not stated)	YopH PTP inh 54
O=c1cc2oc3cc(O)c(O)cc3c(-c3ccccc3O)c-2cc1O	none (no result: YopH PTP inh)
CCc1ccc(OCC(=O)N(C)C2CCS(=O)(=O)C2)cc1 (configuration not stated)	none (no result: RmlCD inh 1536)
